Reference: PubChem BioAssay AID1159524 (National Center for Advancing Translational Sciences (NCATS), 2015)
About 5,100 (1.2%) of roughly 410,000 compounds were called active. Roughly 8% stayed inconclusive and do not appear here. Many of the other results were omitted from the sample, so actives are more common in it than they were. Unmarked numbers belong to inactive results. Calls come from the whole dose curve; tested in HEK293T cells.

Assay: High Throughput Screening for Foot and Mouth Disease Virus Antivirals; note: read-out not given here; nearly all actives have a fitted effect of over 45% in size
Details: FMDV antiviral cell-based qHTS; series mostly up to 57.9 µM; activity change, negative = inhibition: at the top concentration
% is set by controls: 0 for no effect and ±100 for the full control effect; potency is the fitted concentration of half-maximal effect.

| Structure (SMILES) | activity change, negative = inhibition [%] | Potency |
| --- | --- | --- |
| COc1ccc(C)cc1-n1c(-c2ccc(C)cc2)cc2c1CC(C)(C)CC2=O | -2.9 | – |
| C#CCOc1ccccc1/C=C1/C(=O)ON=C1C | – | 39.8 µM (active) |
| CCOC(=O)c1c(S(=O)(=O)N2CCCC(C(=O)NCc3cccc(C)c3)C2)c(C)n(C)c1C (configuration not stated) | -22.3 | – |
| O=C(COC(=O)c1ccccc1)c1ccc2c(c1)OCCO2 | – | 12.6 µM (active) |
| Fc1cccc(/C=N\N=C/c2cccc(F)c2)c1 | 48.9 | – |
| Cc1nnc(NC(=O)CSc2nc3c([nH]c4ccccc43)c(=O)n2-c2cccc(Cl)c2)s1 | -12.3 | – |
| COCC(=O)Nc1cc(C(=O)N2CCCC(c3ccccc3)CC2)c2c(c1)nc(-c1ccncc1)n2C (configuration not stated) | -6.81 | – |
| COc1ccc(-c2cc(C(=O)Nc3sc4c(c3C(N)=O)CCCC4)no2)cc1 | 9.76 | – |
| O=C1/C(=C\c2cccnc2)CN(Cc2ccccc2)C/C1=C\c1cccnc1 | – | 6.31 µM (active) |
| CC(=O)NC(c1ccccc1)c1nc(-c2ccccc2C)cs1 (configuration not stated) | -1.87 | – |
| COC(=O)[C@@H]1C[C@H](NC(=O)c2ccccc2C(F)(F)F)CN1Cc1cccc(O)c1 | -13.1 | – |
| Cc1cc(C)cc(NS(=O)(=O)c2cc3c(cc2C)NC(=O)CO3)c1 | 131 | – |
| NCCCCCC(=O)N/N=C/c1ccc2nccnc2c1 | 6.75 | – |
| CCN1CCN(c2ncc3c(n2)CC(c2ccccc2O)CC3=O)CC1 (configuration not stated) | -14.9 | – |
| COc1ccc(CCC(=O)c2c(O)cc(OC3OC(CO)C(O)C(O)C3O[C@@H]3OC(C)C(O)C(O)C3O)cc2O)cc1O (some centres not stated) | 7.43 | – |
| COCCNc1ncnc2ccc(-c3cccnc3)cc12 | -22.4 | – |
| COc1ccc(/C=C2\NC(=O)[C@@H]3Cc4ccccc4CN3C2=O)cc1 | 28 | – |
| Cc1ccc(CC2(O)CCN(CCOc3ccc(O)cc3)CC2)cc1 | -14.5 | – |
| O=C(CSc1nc2cc3c(cc2c(=O)n1CCC1=CCCCC1)OCO3)NCc1ccco1 | -21.5 | – |
| COc1ccc(C2Sc3ccccc3NC3=C2C(=O)c2ccccc23)c(OC)c1OC (configuration not stated) | 8.34 | – |
| COc1ccc(C(=O)Nc2ccc(-n3nncc3-c3ccccc3)cc2)cc1OC | 0 | – |
| COc1ccc(C23NCCN2C(=O)c2ccccc23)cc1 (configuration not stated) | -17.3 | – |
| COc1ccccc1C(=O)Nc1c(C(=O)Nc2ccc(C)cc2)oc2ccccc12 | -7.71 | – |
| Cc1cccc(CNc2cc(-c3ccccc3Cl)ncn2)c1 | -5.63 | – |
| CC(C)=CC1C(C(=O)O)C1(C)C (configuration not stated) | -6.78 | – |
| O=C(OCc1ccccc1F)c1ccc2c(c1)OCCO2 | 44.5 | – |

| Structure (SMILES) | activity change, negative = inhibition [%] | Potency |
| --- | --- | --- |
| COC(=O)c1c(OCc2ccc(F)cc2)cc(=O)n2c1CCN(Cc1ccc3cccnc3c1)CC2 | -8.63 | – |
| Cc1c(Cl)cccc1NC(=O)c1noc2c1CCCC2 | 34.7 | – |
| C=C(C)C1CC=C(CO)CC1 (configuration not stated) | -0.494 | – |
| O=S(=O)(c1cccc(-c2nnc3n2CCCCC3)c1)N1CCOCC1 | 30.2 | – |
| COc1ccccc1C(=O)Nc1c(C(=O)N(C)Cc2ccccc2)sc2nc(C)c(Cl)c(C)c12 | -23 | – |
| CCOc1ccccc1-n1c(SCC(=O)NCc2ccco2)nnc1-c1ccncc1 | 33 | – |
| Oc1c(Cl)cc(Cl)c(Cl)c1Cc1c(O)c(Cl)cc(Cl)c1Cl | – | 5.62 µM (active) |
| CC(=O)Nc1ccc(-c2csc(NC(=O)Nc3ccccc3)n2)cc1 | – | 15.8 µM (active) |
| O=C(c1ccccc1)c1ccc2nc(N3CCCCC3)c3nncn3c2c1 | – | 10 µM (active) |
| Cc1ccc(-n2c(=O)c3cccnc3n2CC(=O)NCc2ccc(F)cc2)cc1C | 2.88 | – |
| Cc1ccc(OCCCC(=O)N2CCOCC2)c(C)c1 | – | inactive |
| Cc1ccc(C)n1-c1nnc(N2CCC(C(=O)NCc3ccc(F)cc3)CC2)s1 | -25.1 | – |
| COc1ccc(CCNC(=O)C2CCCN2C(=O)Nc2ccccc2)cc1OC (configuration not stated) | -5.27 | – |
| O=C1c2ccccc2C(=O)N1CCC#Cc1ccc2cc(C3(O)CCCCC3)oc(=O)c2c1 | – | 39.8 µM (active) |
| CCOc1ccc(NS(=O)(=O)c2ccc(C(=O)NCC3CCCO3)cc2)cc1 (configuration not stated) | -20.1 | – |
| Nc1ncnc2c1ncn2C1CC(O)C(CO)O1 (configuration not stated) | 18 | – |
| Cc1ccc(/C(=C/CN2CCCC2)c2ccccn2)cc1 | 1.29 | – |
| Cc1ccc2c(c1)c1c(c(=O)n(-c3ccccc3)c(=O)n1CC(=O)c1ccc(Cl)cc1)n2C | 7.15 | – |
| COc1ccc(-n2nnc(-c3nsc(NC(=O)c4ccc(C)c(C)c4)n3)c2C)cc1Cl | -19.3 | – |
| COCCN1CCN(C(=O)c2sc3ncnc(NCC4CCCO4)c3c2C)CC1 (configuration not stated) | 2.02 | – |
| COc1ccc(OCCCn2c(C)nc3cc(C)c(C)cc32)cc1 | -14.5 | – |
| COc1cc(CC(=O)Nc2nc(-c3ccc(F)c(F)c3)cs2)cc(OC)c1OC | – | 20 µM (active) |
| CCC(=O)N1c2ccccc2CC1C(=O)N1CCN(c2cccc(OC)c2)CC1 (configuration not stated) | -4.67 | – |
| OCCN1CCN(c2ncnc3c2ncn3[C@H]2CN(Cc3ccco3)C[C@@H](CO)O2)CC1 | -21.6 | – |
| Cc1cc(C(=O)COc2ccccc2[N+](=O)[O-])c(C)n1-c1cccc(S(=O)(=O)N2CCOCC2)c1 | – | 12.6 µM (active) |
| COc1ccc(CCNS(=O)(=O)c2ccc(Cl)s2)cc1OC | -8.08 | – |
